Measured values taken from PubChem BioAssay (EPA / NIEHS).
Several values for one entry are separate records, joined by “and”; a condition that tells them apart may be missing. Equal values may be shown once. Some compounds were tested as several samples or in several runs, with calls that do not always agree. Activity calls are given as the source filed them. Rule for the calls: active = hit-call score of the fitted dose curve at least 0.9, where 1 is the maximum; inactive = score below 0.9.

Assays:
[1] = APR_HepG2_CellCycleArrest_24hr: Apredica 24-hour HepG2 Assay for Cell Cycle Arrest (AID 2282905); conditions: imaging, actives raise or lower the signal;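 note: cell cycle arrest scored as ratio of 2N to 4N nuclear DNA content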
Method in brief: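 Cell cycle arrest is scored from nuclear DNA content measured by high-content imaging of Hoechst 33342-stained HepG2 cells following 24-hour treatment at ten concentrations up to 200 uM, with DMSO as baseline.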

[2] = APR_HepG2_StressKinase_1hr: Apredica 1-hour HepG2 Assay for Stress Kinase (AID 2282906); conditions: HepG2 stress kinase (phospho-c-Jun) imaging, actives raise or lower the signal
Method in brief: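 HepG2 cells dosed 0.39-200 uM (0.5% DMSO) for 1 h, then formaldehyde-fixed. Stress kinase read by phospho-c-Jun immunofluorescence using high-content imaging; bidirectional fit vs DMSO.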

[3] = APR_HepG2_NuclearSize_24hr: Apredica 24-hour HepG2 Assay for Nuclear Size (AID 2282907); conditions: high-content imaging, actives raise or lower the signal
Method in brief: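 Compounds in DMSO (final 0.5%) were added to human HepG2 hepatoma cells at ten concentrations up to 200 uM for 24 hr. Fixed nuclei were stained with Hoechst 33342, and nuclear diameter was quantified from automated images.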

[4] = APR_HepG2_CellLoss_24hr: Apredica 24-hour HepG2 Assay for Cell Loss (AID 2282908); conditions: high-content imaging;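 for AC50: fit in both directions so a hit may be cell loss or gain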
Method in brief: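 Cell number is quantified by fluorescence imaging of Hoechst 33342-stained nuclei following dosing at 0.39–200 uM in 0.5% DMSO. Curves are fitted in both directions from the DMSO baseline.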

[5] = APR_HepG2_MicrotubuleCSK_24hr: Apredica 24-hour HepG2 Assay for Microtubule CSK Stabilty (AID 2282909); conditions: HepG2 microtubule cytoskeleton imaging, actives raise or lower the signal
Method in brief: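 Steps: dose HepG2 for 24 h (0.39–200 uM, 0.5% DMSO); fix 30 min in 3.7% formaldehyde at room temperature; permeabilize; stain alpha-tubulin 60 min; image microtubule cytoskeleton at 20x. Signal change fitted in both directions relative to DMSO.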

[6] = APR_HepG2_MitoticArrest_24hr: Apredica 24-hour HepG2 Assay for Mitotic Arrest (AID 2282910); conditions: high-content imaging, actives raise or lower the signal
Method in brief: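 HepG2 cells, 24 h exposure at 0.39-200 uM (10 concentrations, duplicate, 0.5% DMSO). Fixed, stained for phospho-histone H3 with Hoechst; imaged by high-content microscopy, bidirectional fit versus DMSO.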

[7] = APR_HepG2_MitoMembPot_24hr: Apredica 24-hour HepG2 Assay for Mitochondrial Membrane Potential (AID 2282911); conditions: imaging, actives raise or lower the signal
Method in brief: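 HepG2, 24 hr dosing, 10 concentrations 0.39–200 uM, 0.5% DMSO final. Live-cell MitoTracker Red CMXRos 250 nM 30 min, then 3.7% formaldehyde fix. HCS fluorescence imaging, 20x; bidirectional fit vs DMSO baseline.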

[8] = APR_HepG2_MitoMass_24hr: Apredica 24-hour HepG2 Assay for Mitochondrial Mass (AID 2282912); conditions: high-content imaging, actives raise or lower the signal
Method in brief: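 The liver line HepG2 was dosed in duplicate across a 0.39–200 uM series, with final DMSO held at 0.5% v/v, and harvested at 24 hr. High-content imaging measured mitochondrial dye staining.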

[9] = APR_HepG2_p53Act_24hr: Apredica 24-hour HepG2 Assay for p53 Activation (AID 2282913); conditions: high-content imaging, actives raise or lower the signal;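 note: p53 protein immunofluorescence averaged per cell in HepG2 with Hoechst nuclei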
Method in brief: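 Read-out: Cy5 immunofluorescence for p53 in fixed, permeabilized HepG2, imaged by HCS with Hoechst-defined nuclei. Dosing was 24 hr at 0.39–200 uM in 0.5% DMSO. Curves were fitted bidirectionally relative to DMSO.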

[10] = APR_HepG2_CellCycleArrest_72hr: Apredica 72-hour HepG2 Assay for Cell Cycle Arrest (AID 2282914); conditions: high-content imaging, actives raise or lower the signal
Method in brief: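 HepG2, 72 hr exposure, 10-point 0.39–200 uM, duplicate, 0.5% DMSO final. Fix 3.7% formaldehyde 30 min RT, Triton X-100 0.5%, Hoechst 33342 2 ug/mL. ArrayScan 20x, six fields/well; DNA content per nucleus; bidirectional fit vs DMSO.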

Measured: AC50

COC(=O)c1cccc(C)c1S(=O)(=O)NC(=O)Nc1nc(OCC(F)(F)F)nc(N(C)C)n1
inactive: all assays above

CCCCCCC(C)OC(=O)COc1nc(F)c(Cl)c(N)c1Cl (stereo unspecified)
active: [5] 116 µM
not listed: [1]
inactive: all other assays above

C#C[C@]1(O)CC[C@H]2[C@@H]3CCC4=CC(=O)CC[C@@H]4[C@H]3CC[C@@]21CC
not listed: [2]
inactive: all other assays above

COCCO
inactive: all assays above

CCCCCOC(=O)COc1cc(N2C(=O)C3=C(CCCC3)C2=O)c(F)cc1Cl
active: [2] 87.4 µM
not listed: [9]
inactive: all other assays above

CCCCOC(=O)[C@@H](C)Oc1ccc(Oc2ccc(C(F)(F)F)cn2)cc1
inactive: all assays above

CC1(C)C(C=C(Cl)Cl)C1C(=O)OCc1cccc(Oc2ccccc2)c1 (stereo unspecified)
active: [7] 100 µM | [10] 101 µM
inactive: all other assays above

CCN(CC)C(=O)c1cccc(C)c1
not listed: [9]
inactive: all other assays above

CCOC(=O)c1ccc(O)cc1
not listed: [2]
inactive: all other assays above

OB(O)O
not listed: [1]
inactive: all other assays above

O=C(O)C1(C(=O)Nc2ccc(Cl)cc2Cl)CC1
inactive: all assays above

COC(=O)c1ccccc1S(=O)(=O)NC(=O)Nc1nc(OC(F)F)cc(OC(F)F)n1
inactive: all assays above

CCCCC(CC)COC(=O)c1ccccc1C(=O)O (stereo unspecified)
not listed: [1]
inactive: all other assays above

CC(C)(c1ccc(O)cc1)c1ccc(O)cc1
active: [4] 106 µM and 107 µM and 100 µM | [5] 103 µM | [7] 12.7 µM and 30.5 µM and 101 µM | [8] 109 µM and 122 µM
inactive: [2] | [3] | [4] | [5] | [6] | [7] | [8] | [9] | [10]

C#CCOC(=O)[C@@H](C)Oc1ccc(Oc2ncc(Cl)cc2F)cc1
not listed: [1]
inactive: all other assays above

c1ccc(Nc2ccccc2)cc1
inactive: all assays above

CC(C)CCCCCCc1ccc(O)cc1
inactive: [3] | [9]
active: [1] 96.8 µM | [4] 26.8 µM | [5] 65.4 µM | [6] 26.3 µM | [7] 115 µM | [8] 34.5 µM | [10] 123 µM

S=C(S)NCCNC(=S)S.[Mn+2].[S-]C([S-])=NCCN=C([S-])[S-].[Zn+2]
inactive: [2] | [3] | [4] | [5] | [6] | [7] | [8] | [10]
active: [4] 50.1 µM [middle of 4 runs] | [6] 55.2 µM and 107 µM | [10] 53.5 µM and 51.5 µM

CCC(O)=C1C(=O)CC(C(=O)O)CC1=O (stereo unspecified)
not listed: [1]
inactive: all other assays above

CCCN(CCC)C(=O)SCC
inactive: all assays above

CCCOC(=O)NCCCN(C)C
not listed: [1]
inactive: all other assays above

COC(=O)CSc1cc(N=c2sc(=O)n3n2CCCC3)c(F)cc1Cl
active: [4] 103 µM
inactive: all other assays above

COC(=O)c1ccccc1C(=O)O
inactive: all assays above

CCCCOCCOCCOCc1cc2c(cc1CCC)OCO2
active: [5] 70 µM | [10] 45 µM
not listed: [9]
inactive: all other assays above

C=CCOC(Cn1ccnc1)c1ccc(Cl)cc1Cl (stereo unspecified)
active: [4] 55.8 µM
inactive: all other assays above

COC(=O)c1ccc(CNS(C)(=O)=O)cc1S(=O)(=O)NC(=O)Nc1nc(OC)cc(OC)n1
inactive: all assays above

COc1nc(C)nc(NC(=O)NS(=O)(=O)c2ccccc2OCCCl)n1
inactive: all assays above

CCOC(=O)[C@H](C)Oc1ccc(Oc2nc3ccc(Cl)cc3o2)cc1
active: [7] 96.7 µM
not listed: [1]
inactive: all other assays above
